This excerpt belongs to a sample that is enriched for hits.
mcGAS RapidFire: inhibitors of mouse cGAS. recombinant mouse cGAS, cGAMP by RapidFire MS. inhibition, % at 12.5 µM. hit rate 0.18% among 130,000;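 active = inhibition of cGAS enzyme activity at or above 60%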;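 also: enzyme stimulated by 45 bp dsDNA with ATP and GTP substrates; cGAMP share of summed cGAMP plus half ATP and half GTP signals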
Target sequence (Q8C6L5 whole entry, looked up): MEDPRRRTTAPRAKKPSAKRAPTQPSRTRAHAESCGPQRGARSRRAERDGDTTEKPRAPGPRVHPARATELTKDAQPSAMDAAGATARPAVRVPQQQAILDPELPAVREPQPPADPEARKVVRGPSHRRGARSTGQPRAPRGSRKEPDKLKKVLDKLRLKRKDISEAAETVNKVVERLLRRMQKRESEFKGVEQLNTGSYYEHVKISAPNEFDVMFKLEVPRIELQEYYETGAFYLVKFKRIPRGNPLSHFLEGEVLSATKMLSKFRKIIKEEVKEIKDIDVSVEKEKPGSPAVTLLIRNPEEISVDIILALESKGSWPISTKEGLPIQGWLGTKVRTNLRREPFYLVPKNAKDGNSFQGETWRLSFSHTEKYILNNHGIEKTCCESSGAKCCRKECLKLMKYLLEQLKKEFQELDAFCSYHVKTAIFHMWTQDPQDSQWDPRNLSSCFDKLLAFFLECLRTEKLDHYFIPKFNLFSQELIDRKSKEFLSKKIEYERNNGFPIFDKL
An asterisk follows results filed as active.

Results for COc1ccc(N2CCN3c4ccc([N+](=O)[O-])cc4CC(C(=O)O)C3C2)cc1 (centres undefined) ?
mcGAS RapidFire: -5.3

What do the screens show for `NC(=S)N/N=C\c1coc2ccccc2c1=O`?
mcGAS RapidFire: 95.5*

Results for c1n[nH]cc1C1CCCNC1 (centres undefined) ?
mcGAS RapidFire: -3.0

What do the screens show for `CCN(CC)CCOc1ccc(CC(C)N)cc1` (centres undefined)?
mcGAS RapidFire: -2.3

Results for CC(C)N1CCC2(CC1)NCCc1[nH]cnc12 ?
mcGAS RapidFire: -28.6

How did COc1ccc(N2CCN(Cc3cc(C)c(C)cc3O)CC2)cc1 do in these assays?
mcGAS RapidFire: -17.9

What do the screens show for `CC[C@@]1(O)C[C@H](O)c2c(cc3c(c2O)C(=O)c2c(O)ccc(O)c2C3=O)[C@H]1C(=O)OC`?
mcGAS RapidFire: -9.5

What do the screens show for `CCn1nc(C)c(NC(=O)CNC(C)Cc2cnccn2)c1C` (centres undefined)?
mcGAS RapidFire: -8.1

What do the screens show for `CC(N)C(=O)c1ccccc1` (centres undefined)?
mcGAS RapidFire: 25.6

How did CC[C@@]1(O)C[C@H](O[C@H]2C[C@H](N(C)C)[C@H](O)[C@H](C)O2)c2c(cc3c(c2O)C(=O)c2c(O)ccc(O)c2C3=O)[C@H]1C(=O)OC do in these assays?
mcGAS RapidFire: 97.2*

Results for O=C(c1ccccc1)[C@@H]1[C@@H](C(=O)c2ccccc2)N1Cc1ccccc1 (some centres undefined) ?
mcGAS RapidFire: -7.1

How did CC(=O)C1=C(O)C(=O)N(C)C12C(=O)Nc1ccccc12 (centres undefined) do in these assays?
mcGAS RapidFire: -7.4

How did CC[C@@]1(O)C[C@H](O[C@H]2C[C@H](N(C)C)[C@H](O)[C@H](C)O2)c2c(cc3c(c2O)C(=O)c2c(O)cccc2C3=O)[C@H]1C(=O)OC do in these assays?
mcGAS RapidFire: 97.7*

What do the screens show for `COP1(=S)C2=C(N3CCOCC3)CC(C)(C)CC2=NN1c1ccccc1` (centres undefined)?
mcGAS RapidFire: 6.0

How did CN1CCC2(CC1)CCN(C(=O)C1CNC1)C2 do in these assays?
mcGAS RapidFire: -4.9

Screening data: PubChem BioAssay, Fisher Drug Discovery Resource Center
